Laboratory results from PubChem BioAssay.
Values without a mark were called inactive.

Experiment: growth of efflux-deficient E. coli DRC39 – strain DRC39, OD650, 48 h, E. coli filamentation inducers, primary screen (AID 1179);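 also: screen aims at cell division blockers that make cells filament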
Conditions: E. coli DRC39 delta-acrAB growth, higher = more signal, called active from +8 up or from −8 down

Point of comparison: `O=C1c2ccccc2[C@](Cc2ccccc2I)(C(=O)NCC(F)(F)F)[C@H](c2ccc(CO)cc2)N1Cc1ccccc1Cl`, z-score 0.53. Against it:
- COc1cc2c(cc1OC)CN(C(=O)[C@H]1[C@@H]3C(=O)O[C@@H](c4ccccc4)[C@@H](c4ccccc4)N3[C@@H](c3ccc(O)cc3)[C@]13C(=O)Nc1ccccc13)CC2 — lower, -0.144
- C=CCNC(=O)[C@@H]1[C@H]2C(=O)O[C@H](c3ccccc3)[C@H](c3ccccc3)N2[C@H](c2ccc(OCCO)cc2)[C@@]12C(=O)Nc1ccc(C#CCC(C(=O)OC)C(=O)OC)cc12 — lower, 0.286
- COCCOC(=O)N1C(=O)[C@@]2(c3cc(C#CC4(O)CCCCCC4)ccc31)[C@H](c1ccc(OCCO)cc1)N1[C@H](c3ccccc3)[C@H](c3ccccc3)OC(=O)[C@H]1[C@@H]2C(=O)N1CCN(c2ncccn2)CC1 — lower, -0.477
- CC1(C)[C@@H]2CC(C(O)C3C=CC4C(=O)N(c5ccccc5)C(=O)C4N3Nc3ccc([N+](=O)[O-])cc3)=C[C@H]1C2 (stereo partly specified) — lower, -0.512
- NC(=O)NCC#Cc1ccc2c(c1)[C@]1(C(=O)N2)[C@H](C(N)=O)[C@H]2C(=O)O[C@H](c3ccccc3)[C@H](c3ccccc3)N2[C@@H]1c1ccc(O)cc1 — lower, -0.612
- O=C(c1ccccc1)N1Cc2ccccc2C[C@@]2(COC(c3ccc(OCCCO)cc3)=N2)C1=O — lower, -0.564
- C=CC[C@]1(C(=O)NCc2ccccc2)N=C(c2ccc(OCCCO)cc2)O[C@H]1c1ccccc1N=[N+]=[N-] — lower, -0.822
- CC1CC/C=C\[C@H]2OC34C=CCN(C(C)(C)C)C(=O)[C@H]3N(C(C)CO)C(=O)[C@@H]4C2C(=O)O1 (stereo partly specified) — higher, 0.771
- CCOC(=O)C[C@H]1[C@H](OC(=O)c2ccc(C(=O)c3ccccc3)cc2)[C@@H](NC(=O)c2ccccc2)c2cc(OCCCO)ccc2N1C(=O)Cc1ccc(OC)cc1 — lower, 0.419
- COCCOC(=O)N1C(=O)[C@@]2(c3cc(C#CCNC(N)=O)ccc31)[C@H](C(=O)Nc1nc3ccccc3s1)[C@H]1C(=O)O[C@H](c3ccccc3)[C@H](c3ccccc3)N1[C@@H]2c1ccc(OCCO)cc1 — lower, -0.463
- CC(C)OC(=O)C=C1C[C@@H](c2ccccn2)O[C@@H](c2ccccn2)O1 — lower, 0.115
- COC(=O)C(CC#Cc1ccc2c(c1)[C@]1(C(=O)N2)[C@H](c2ccc(OCCO)cc2)N2[C@H](c3ccccc3)[C@H](c3ccccc3)OC(=O)[C@H]2[C@@H]1C(=O)N1CCc2cc(OC)c(OC)cc2C1)C(=O)OC — lower, -0.182
- COc1ccc([Si](C)(C)[C@H]2[C@H](CC(=O)N3Cc4ccccc4C[C@H]3CO)O[C@@]3(C(=O)N(Cc4cccc(N5CCC5=O)c4)c4ccccc43)[C@@H]2C)cc1 — lower, 0.398
- COCCCNC(=O)[C@]1(CCC(=O)OC(C)(C)C)N=C(c2ccc(OCCCO)cc2)O[C@@H]1c1ccccc1CN=[N+]=[N-] — lower, -0.187
- COCCOC(=O)N1C(=O)[C@@]2(c3cc(C#CCC(C(=O)OC)C(=O)OC)ccc31)[C@H](c1ccccc1OCCO)N1[C@H](c3ccccc3)[C@H](c3ccccc3)OC(=O)[C@H]1[C@@H]2C(=O)NC[C@H](O)c1ccccc1 — lower, 0.382
- COc1cc2c(cc1O)C(c1cccs1)N(C)CC2 (stereo unspecified) — higher, 0.597
- C=C[C@@H](COC(=O)OC(C)(C)C)N(Cc1ccc(OC)cc1)S(=O)(=O)c1ccc(Br)cc1 — lower, -0.667
- CCS[C@H]1[C@@H](C(=O)O)[C@H](c2ccc(C)cc2)N(S(=O)(=O)c2ccc(C)cc2)[C@@H]1CC — higher, 0.843
- CN1C(=O)C2C=CC(C(O)C#Cc3ccccc3)N(N3CCCCC3)C2C1=O (stereo unspecified) — lower, -0.884
- O=C1O[C@H](c2ccccc2)[C@H](c2ccccc2)N2[C@H]1[C@@H](C(=O)N1CCCCCCC1)[C@]1(C(=O)Nc3ccc(C#CCCO)cc31)[C@H]2c1ccccc1OCCO — lower, -0.106
- CC(C)C(=C=CC[C@@H](O)c1ccc(OCCO)cc1)C[C@@H](O)COCc1ccccc1 — higher, 1.29
- CCCC[C@H]1OB(O)C[C@H]2C1=C(COC)Cn1c(=O)n(-c3ccccc3)c(=O)n12 — lower, 0.452
- CCC[C@@H]1C[C@@]1(CCC)[C@@H](NS(=O)(=O)c1cccc2cccnc12)c1ccc(Cl)cc1 — lower, -0.0357
- [N-]=[N+]=Nc1ccccc1[C@@H]1OC(c2ccc(OCCCO)cc2)=N[C@]1(CCS(=O)(=O)c1ccccc1)C(N)=O — lower, -0.397
- COC(=O)[C@@]1(Cc2ccc(F)cc2)[C@H]2c3cc(C(=O)N(C)C)n(Cc4ccc(Cl)c(C(F)(F)F)c4)c3C[C@H]2CN1C(=O)c1ccccc1 — lower, -0.531
- CO[C@H]1O[C@H](CO)[C@@H](OC(=O)Nc2ccc(Oc3ccccc3)cc2)[C@H](OC(=O)Nc2ccc3c(c2)OCO3)[C@H]1OC(=O)Nc1ccc2c(c1)OCO2 — lower, 0.0431
- CC(C)=CCCC(C)=CC(O)C1C=CC2C(=O)N(C)C(=O)C2N1Nc1ccccc1 (stereo unspecified) — lower, 0.0052
- CCOC(=O)C[C@H]1[C@H](OC(=O)c2ccc(-c3ccccc3)cc2)[C@@H](NC(=O)Cc2ccc(OC)cc2)c2cc(OCCCO)ccc2N1C(=O)c1ccccc1 — lower, 0.339
- CC(C)C[C@@H]1NC(=O)[C@@H]2C[C@H](C(=O)NCc3ccc(F)cc3)[C@H](c3cccc(OCCO)c3)N2C1=O — higher, 1.48
- NC(=O)NCC#Cc1ccc2c(c1)[C@]1(C(=O)N2)[C@H](c2ccccc2OCCO)N2[C@H](c3ccccc3)[C@H](c3ccccc3)OC(=O)[C@H]2[C@@H]1C(=O)Nc1nc2ccccc2s1 — lower, 0.24
- C=C(CCCC)/C(=C/C[C@@H](OC(=O)c1ccncc1)c1ccc(OCCO)cc1)c1cc(C(=O)OC)ccc1OC — higher, 0.868
- C=C(C)[C@@H]1CC=C(C(O)C2C=CC3C(=O)N(C)C(=O)C3N2Nc2ccccc2)CC1 (stereo partly specified) — lower, -0.472
- O=C1N[C@@H](Cc2ccccc2)C(=O)N2[C@@H]1C[C@@H](C(=O)O)[C@H]2c1cccc(OCCO)c1 — higher, 0.993
- COC(=O)C(CC#Cc1ccc2c(c1)[C@]1(C(=O)N2)[C@H](c2ccc(OCCO)cc2)N2[C@H](c3ccccc3)[C@H](c3ccccc3)OC(=O)[C@H]2[C@@H]1C(=O)Nc1nc2ccccc2s1)C(=O)OC — higher, 0.824
- C=CCN1C(=O)[C@@]2(Cc3ccccc31)N=C(c1ccc(OCCCO)cc1)O[C@H]2c1ccccc1 — higher, 0.775
